TRPML1 inh = qHTS for Inhibitors of the Human Mucolipin Transient Receptor Potential 1 (TRPML1); TRPML1-inducible cells, Ca2+ dye fluorescence, FDSS; hits give low values; inhibition of EC80 agonist-evoked calcium signal; activity change, negative = inhibition, % (test concentration not listed); actives 0.02% (n = 390,000); Mucolipin-1 (Homo sapiens), Q9GZU1; AID 624415, 2012; in the data active means activity change below about -50%; inconclusive means between about -30% and that limit;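 further: stimulus is agonist 54-4 at its EC80 concentration; on the % scale 0 is the no-effect control and ±100 the full control effect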
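TRPML1-DL cells, Tet-induced overnight (~16 h, 37 °C) at 1,500 cells/well, were loaded with Ca8 no-wash dye plus quencher for 45-90 min at room temperature. Compounds were pinned during FDSS kinetic reading; agonist 54-4 at EC80 (4 uM final) then added.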
miR-21 reporter = qHTS Assay for Modulators of miRNAs and/orActivators of miR-21; HeLa miR-21 FLuc reporter, luciferase, 48 h; Potency, µM (top dose mostly 38.3 µM), inactives show at the top dose activity change, positive = activation, hits mostly activators; 340,000 tested, under 10 active; AID 2288, 2010; active means well fitted curve in the direction sought with a large enough effect; inconclusive means small, poorly fitted or top-dose-only effect, or another doubt; inactive means no such curve, though single readings can be large or run the other way;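 further: % of control where 0% means no effect; miR-21 action dims this reporter so a rising signal means less miR-21 action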
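HeLa miR-21-FLuc reporter line, endogenous miR-21; 2000 cells/well in DMEM/10% FBS; compound titration up to ~40uM final, 48 h, 37 degree Celsius; luciferase detection reagent, 15 min lysis, CCD luminescence.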
uPA generation = qHTS for Inhibitors of Cell Surface uPA Generation. cell surface uPA generation assay, qHTS. Potency, µM (series often up to 38.3 µM), for inactives: top-dose activity change, negative = inhibition, actives largely listed as inhibitors. actives 0.31% (n = 330,000). AID 540303, 2011; active means well fitted inhibition curve with a large enough effect; inconclusive means small, poorly fitted or top-dose-only effect; inactive means no such curve, though single readings can be large or run the other way; tested in mouse RAW 264.7 cells; further: potency means the concentration at half of the fitted maximal effect; on the % scale 0 is the no-effect control and ±100 the full control effect; nearly all actives have a fitted effect of over 55% in size
TRPML1 agonist = qHTS for Agonists of the Human Mucolipin Transient Receptor Potential 1 (TRPML1). actives 0.12% (n = 410,000). TRPML1-expressing cells, Ca2+ dye fluorescence, FDSS. Mucolipin-1 (Homo sapiens), Q9GZU1. activation, % (no concentration beside the values). AID 624414, 2012; in the data active means activation above about 50%; inconclusive means mostly about 30% to 49%; further: 0% is about no effect
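Tet-induced TRPML1-DL cells, 1,500 per well, cultured overnight, were loaded with a no-wash Ca2+ dye for 45–90 min. Calcium fluorescence was recorded on the FDSS for 110 s after compound addition, before the EC80 agonist (4 uM 54-4) was added.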
Numbers without * were called inactive; u = inconclusive; x = no result shown. Sampled rows, rich in hits. Any-hit rate of the full collection: about 0.34%.

SMILES	TRPML1 inh	miR-21 reporter	uPA generation	TRPML1 agonist
COc1ccc(N2CCN(C3CCCCC3NS(=O)(=O)c3ccc(Cl)cc3)CC2)cc1 (centres undefined)	-17	17%	-14%	63*
C=C1C=C(C(F)F)n2ncc(C(=O)N3CCCCC3)c2N1	x	x	x	-1
Cc1cc(N(C)C)ccc1/C=C/c1ccnc2ccccc12	x	x	x	17
O=C(c1cnn(-c2cccc(F)c2)c1-n1cccc1)N1CCN(c2ccccc2F)CC1	-13	2%	x	71*
N#C/C(=C/c1ccc(N2CCOCC2)o1)C(=O)Nc1ccccc1	-17	-27%	-4%	83*
CN(C)C=Nc1nonc1-c1ccccc1	-3	-9%	14%	-1
CCn1c(=O)c2sccc2n2c(CCC(=O)Nc3ccc(F)cc3)nnc12	6	3%	x	0
Cc1cc(C)nc(/N=C(\N)Nc2ccc(OCc3ccccc3)cc2)n1	5	30%	-12%	81*
Cc1ccc(C(=O)Nc2ccc(-c3csc(C)n3)cc2)cc1	2	-31%	-5%	-1
COc1cc(N/N=C/c2ccc(N(C)C)cc2)ncn1	-7	-65%	3.5µM*	3
COc1ccc(OC)c2c(C)ccnc12	x	x	x	-1
CCc1ccc2oc(-c3ccc(C)c(NC(=O)COc4ccc(Cl)cc4)c3)nc2c1	x	x	x	0
Clc1cccc(CSc2nc3ccncc3[nH]2)c1	21	-45%	4.5µM*	0
Cc1nn(-c2ccccc2)c(C)c1C(=O)OCC(=O)Nc1ccccc1F	-5	x	10µM*	2
Cc1ccc(S(=O)(=O)Nc2ccccc2C(=O)Nc2nc(-c3ccc(F)cc3)cs2)cc1	35	u	13µM*	-1
CCN(CC)/[N+]([O-])=N/Oc1ccc([N+](=O)[O-])cc1[N+](=O)[O-]	20	x	x	1
COc1ccccc1N1CCN(C(=O)c2ccc3c(Cl)c4c(nc3c2)CCCC4)CC1	10	-5%	4.5µM*	1
Cc1cc(-c2ccc(C(C)C)c(S(=O)(=O)N3CCN(c4ccccn4)CC3)c2)on1	53	20%	0.89µM*	1
O=C(NC1CCCc2ccccc21)c1cnn2c1NC(=C1CC1)C=C2C(F)F (centres undefined)	x	x	x	0
Cc1onc(-c2ccccc2Cl)c1C(=O)N1CCN(c2cccc(Cl)c2)CC1	1	17%	2.2µM*	-1
CC(=O)c1cn(CCOc2ccccc2C)c2ccccc12	29	24%	5.6µM*	2
O=C1CCC[C@@H]2[C@@H](Cc3ccccc3)[C@@H](Nc3ccccc3)C[C@@H]3CCN1[C@@H]32	x	x	x	-1
C[N+](C)(C)c1ccc(/C=C/c2ccnc3ccccc23)cc1	x	x	x	0
COc1cc2nc(CCNCc3ccccc3)nc(NC3CCN(C)CC3)c2cc1OC	x	x	x	0
Cc1ccnc2cc(Cl)c(Cl)cc12	x	x	x	-1
SMILES	TRPML1 inh	miR-21 reporter	uPA generation	TRPML1 agonist
C=CCn1c(O)c(N=NC(=O)CNC(=O)c2ccco2)c2ccccc21	21	14%	10µM*	1
COc1ccc[n+](CC(=O)c2ccc(F)cc2)c1	x	x	x	0
Cc1ccc(Cn2cnc3c(cnn3C(C)(C)C)c2=O)cc1F	20	x	x	1
COc1ccc(C(CCN2CCOCC2)c2c(OC)cc(OC)c3c(-c4ccccc4)cc(=O)oc23)cc1 (centres undefined)	6	x	14µM*	5
Cc1ccc2c(C(=O)CNc3nc(C)c(C)s3)c(C)[nH]c2c1	x	x	x	-1
CCn1c2ccccc2c2cc(NC(=O)c3cc(OC)c(OC)c(OC)c3)ccc21	2	25%	-9%	0
CN(C)C=Nc1c(Br)cc(Br)c2nonc12	-6	-19%	2%	62*
Fc1cccc(CSc2nc3ccncc3[nH]2)c1	-9	-49%	u	0
COc1cc(/C=C2\C=Cc3ccccc32)cc(OC)c1OC	x	x	x	0
CN(CC(=O)Nc1ccc(Cl)c(C(F)(F)F)c1)C(=O)CCCNC(=O)c1ccc(Cl)cc1	-4	x	8.9µM*	0
Cc1ccc2nc(CS)[nH]c2c1	x	x	x	-1
CCOc1ccc(NC(=O)COC(=O)c2ccccc2OCC(=O)N(C)C)cc1	x	x	x	-1
O=C(NC(=S)Nc1cccc2cc(O)ccc12)c1ccco1	-59*	-8%	4%	2
Cc1cc(C)nc(/N=C(\N)Nc2cccc(OCc3ccccc3)c2)n1	19	u	7.1µM*	u
Cc1noc(/C=C/c2nn(C)cc2Cl)c1[N+](=O)[O-]	17	21%	4.5µM*	2

Screening data deposited in PubChem BioAssay by National Center for Advancing Translational Sciences (NCATS).
